Only some compounds are listed: those with a hit (about 11% of all), similar ones and a draw of the others.
L3MBTL1 inh = L3MBTL1 (human) inhibition. actives 0.66% (n = 230,000). Potency, µM (top dose mostly 57.1 µM), inactives show at the top dose activity, negative = inhibition, hits mostly inhibitors. AlphaScreen L3MBTL1–H3K9me1 peptide binding. Q9Y468; also: potency is read from the fitted curve at half-maximal effect; % is scaled to controls: 0 for no effect and ±100 for the full control effect; nearly all actives have a fitted effect of over 60% in size
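L3MBTL1 50 nM + b-AHA-H3(1-15)K9me1 75 nM, 30 min RT; compound added, 30 min RT; streptavidin donor/Ni-chelate acceptor beads 10 ug/mL each final, 30 min RT dark; AlphaScreen read.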
JMJD2A Tudor = inhibitors of human JMJD2A Tudor domain; O75164; AlphaScreen JMJD2A-Tudor / H3K4me3 peptide binding; Potency, µM (top dose mostly 114 µM), for inactives: at the top dose activity change, negative = inhibition, usual class: inhibitors; actives 4.4% (n = 390,000); AID 504339; also: potency is read from the fitted curve at half-maximal effect; % is scaled to controls: 0 for no effect and ±100 for the full control effect; nearly all actives have a fitted effect of over 50% in size
BAZ2B block = blocks human BAZ2B. Q9UIF8. AlphaScreen BAZ2B-H3K14Ac peptide displacement. Potency, µM (series often up to 114 µM), for inactives: at the top dose activity change, negative = inhibition, hits mostly inhibitors. actives 4.4% (n = 360,000). AID 504333; also: potency is read from the fitted curve at half-maximal effect; % is scaled to controls: 0 for no effect and ±100 for the full control effect; nearly all actives have a fitted effect of over 60% in size
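Inhibition is scored as reduced AlphaScreen emission. The BAZ2B/b-H3(5-23)K14Ac complex (50 nM each) in PBS pH 7.4, 0.01% Tween-20 meets compound (up to 110 uM) for 30 min at RT before bead addition.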
HP1b chromo inh = inhibitors of HP1-beta chromodomain binding to methylated histone tails; Potency, µM (doses to about 114 µM), for inactives: at the highest dose activity change, negative = inhibition, hits mostly inhibitors; actives 0.56% (n = 390,000); AID 540317; AlphaScreen HP1-beta / biotin-H3K9me3 peptide binding; also: potency is read from the fitted curve at half-maximal effect; nearly all actives have a fitted effect of over 70% in size
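AlphaScreen: HP1-beta (50 nM) preformed 30 min with biotin-H3(1-18)K9me3 peptide (50 nM) in PBS pH 7.4, 0.01% Tween-20. Compound added for 30 min at RT, then streptavidin donor/nickel chelate acceptor beads (10 ug/mL) for 30 min.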
PI5P4Ka inh = PI5P4K alpha (human) kinase inhibition; max response, %; PI5P4Kalpha enzyme, ADP-Glo luminescence, 60 min; active compounds read low; actives 1.2% (n = 330,000); AID 652105; P48426; active = max response of -50% or lower; inconclusive = between -30% and -50%; inactive = -30% or higher; also: value at the top dose of about 77 µM; % is scaled to controls: 0 for no effect and ±100 for the full control effect
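Controls without substrate or without enzyme flank wells where PI5P4Kalpha converts substrate using 5 microM ATP (final). Incubation lasts 60 minutes at room temperature; ADP formed is read by ADP-Glo luminescence.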
G9a inh = G9a (human) methyltransferase inhibition; Q96KQ7; G9a H3K9 monomethylation, AlphaScreen, 2 h; Potency, µM (doses to about 102 µM), for inactives: at the highest dose activity, negative = inhibition, actives largely listed as inhibitors; actives 8.8% (n = 350,000); AID 504332; also: potency is read from the fitted curve at half-maximal effect; % is scaled to controls: 0 for no effect and ±100 for the full control effect; nearly all actives have a fitted effect of over 75% in size
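Compounds were preincubated with 20 nM G9a for 15 min, after which biotinylated H3K9 peptide (500 nM) and SAM (20 uM) started a 2 h room-temperature reaction. Monomethylated product was quantified by antibody-based AlphaScreen chemiluminescence.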
Numbers without * were called inactive; u = inconclusive; x = not tested or not shown; [ ] = another dose, or the depositor's remark. Unless noted, calls follow the shape of the dose curve; as a rule, active = well fitted inhibition curve with a large enough effect; inconclusive = small, poorly fitted or top-dose-only effect; inactive = no such curve, though single readings can be large or run the other way.

SMILES	L3MBTL1 inh	JMJD2A Tudor	BAZ2B block	HP1b chromo inh	PI5P4Ka inh	G9a inh
CCc1ccc(O)c(N=Cc2cccc(C)c2O)c1	-1.3%	u	-34.5%	-3.3%	x	2.51µM*
CCN(c1cccc(C)c1)S(=O)(=O)c1ccc(N2CCCCS2(=O)=O)cc1	x	-9.9%	-0.9%	41.9%	x	-4.6%[59 µM]
CCOC(=O)N1CCN(C(=O)Cn2ncc3ccccc32)CC1	-5.2%	79.4µM*	11.7%	-6.2%	-19.7	12.8%[59 µM]
CCn1c(=S)[nH]c2c(=O)n(C)c(=O)n(C)c21	x	5.01µM*	x	u	-69.4*	x
Cc1ccc(Cl)cc1N1CCN(CCCNC(=O)Cn2ncc3c([nH]c4ccccc43)c2=O)CC1	x	-15.5%	-2.2%	17.4%	x	-5.4%[59 µM]
O=C(NC1CC(=O)N(c2ccccc2)C1)c1cccs1 (stereo not given)	x	6.2%	-1.4%	30.4%	x	12.3%[59 µM]
O=C(Cn1c(SCc2cccc(F)c2)nc2cccnc21)Nc1ccc(F)c(Cl)c1	x	-3.3%	-1.2%	18.4%	x	-8.0%[59 µM]
CCn1cnc2cc(NC(=O)c3cccs3)ccc21	3.4%	0.0%	-17.4%	18.7%	-1.3	0.6%
Cc1cc(C)c(NC(=O)C(=O)NCCc2csc(-c3ccc(F)cc3)n2)c(C)c1	x	-14.4%	1.7%	12.2%[57 µM]	x	13.5%[59 µM]
O=S(=O)(c1ccccc1)N1CCC2(CCN(c3cccc(-c4ccccc4)c3)CC2)CC1	x	x	x	x	x	-3.2%[12.7 µM]
COc1cccc2c(=O)n(CC(=O)NC3CCCC3)ccc12	1.9%	-7.1%	1.1%	37.9%	0.8	-1.1%
COc1ccc(C)cc1NC(=O)Nc1nnc(N2CCCCC2)s1	x	-18.2%	-10.1%	34.4%	x	-35.8%[59 µM]
Cc1ccc(C)c2sc(N3CCN(C(=O)C(C)(C)C)CC3)nc12	x	-9.1%	5.3%	31.3%	x	-7.4%[59 µM]
Cn1c(=O)c(CCc2ccccc2)nc2cnc(Oc3ccccc3)nc21	x	x	x	x	x	11.5%[12.7 µM]
Cc1ccc(CNC(=O)CSc2nnc(C)c3c(C)n(-c4ccccc4)nc23)cc1	x	-23.8%	-5.3%	23.4%	x	-31.1%[59 µM]
CCOC(=O)N1CCC(Nc2c(-c3ccc(C)cc3)c(=O)c2=O)CC1	-4.3%	-6.5%	2.6%	36.8%	-5.8	u
COc1ccc(-c2noc(-c3ccc(N4CCCCC4C)c([N+](=O)[O-])c3)n2)cc1OC (stereo not given)	x	3.0%	-18.7%	48.0%	x	u
COc1cccc(S(=O)(=O)NCc2ccc(C(=O)N3CCN(c4ccccc4)CC3)cc2)c1	x	-24.1%	-23.9%	14.5%	-6.5	63.1µM*
CSc1ccc(CN2CCN(C(=O)c3ccc([N+](=O)[O-])cc3)CC2)cc1	-5.1%	22.4µM*	50.1µM*	u	-5.6	x
CCc1ccc2[nH]c(C(=O)Nc3ccc(F)cc3Br)cc2c1	x	-27.2%	-18.4%	8.9%	7.2	44.7µM*
COc1ccc(S(=O)(=O)N2CCOCC2)cc1NC(=O)CCNC(=O)c1ccc([N+](=O)[O-])cc1	7.6%	-14.8%	8.5%	23.3%	1.7	3.55µM*
COc1cccc(/C=C2\SC(=S)N(C(C(=O)O)c3ccccc3)C2=O)c1OC (stereo not given)	-4.7%	u	u	u	0.0	u
N#Cc1ccc(C(=O)CN2CCN(c3ccccc3)CC2)cc1	x	-20.5%	-27.0%	25.3%	-1.2	28.2µM*
Cc1cccc(-c2nc(CN3CCCC(C(=O)N4CCN(c5cc(Cl)ccc5C)CC4)C3)c(C)o2)c1 (stereo not given)	x	-33.3%	u	0.7%	x	14.1µM*
O=C(NC1(C(F)(F)F)NC(=O)N(Cc2ccco2)C1=O)c1cccnc1 (stereo not given)	3.7%	-9.1%	11.1%	33.7%	5.6	39.8µM*
Cc1ccccc1CN1C[C@@H]2C[C@@H](c3cnc(N4CCOCC4)s3)N3CCC[C@@]23C1=O	-5.0%	-20.0%	-29.1%	13.3%	1.8	35.5µM*
COc1ccc(-c2nnc(SCC(=O)NCCc3ccc(OC)c(OC)c3)nc2-c2ccc(OC)cc2)cc1	x	u	u	6.1%	x	8.91µM*
N#C/C(C(=O)NCc1ccco1)=C1/SC=C(c2ccccc2)N1c1ccccc1	0.3%	-7.4%	-3.3%	35.3%	11.8	15.8µM*

High-throughput results from PubChem.
